An excerpt weighted towards active compounds, which were near 5.4% of everything screened.
Mdm2 MdmX PPI: disrupts the human Mdm2-MdmX interaction. O15151+Q00987. SaOS-2 split-luciferase Mdm2/MdmX complementation, luminescence. inhibition, % at 8 µM. hit rate 3% among 330,000;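 active = inhibition of at least 50% at 8 µM in the primary screen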
Calb FLC: C. albicans growth modulation with fluconazole; C. albicans CaCi-2 (fluconazole-resistant clinical isolate) + fluconazole, Alamar Blue growth, 48 h; growth inhibition, % (concentration not given with the values); hit rate 0.57% among 300,000; AID 1979;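 active = growth inhibition above about 58% in most replicates, limit read from the data, passing the limit was not always enough; inconclusive = exactly half the replicates above a set limit; inactive = most replicates below a set limit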;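 also: all wells also contain fluconazole at 8 µg/ml as a sub-toxic cotreatment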
SKKanGAS inh: SKKanGAS growth inhibition. S. pyogenes SKKanGAS, kanamycin growth, BacTiter-Glo, 6 h. inhibition, % at 7.5 µM. hit rate 1.3% among 300,000. AID 1662;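 active = mean replicate score, as percent of positive control median, at least 50; inconclusive = mean below 50 but one replicate at or above 50; inactive = mean and every replicate below 50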;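 also: strain carries kanamycin resistance gene driven by streptokinase promoter and grows in 40 µg/ml kanamycin; loss of luminescence reflects streptokinase promoter inhibition or plain growth inhibition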
MPTP block: permeability transition pore inhibition; AID 602449; hit rate 1.4% among 360,000; inhibition, % at 10 µM; isolated mouse mitochondria, Ca2+ swelling absorbance, 30 min;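 active = inhibition of 50% or more, scaled per plate between neutral and stimulator controls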
CSC inhib: cancer stem cell inhibition | hit rate 1.1% among 300,000 | inhibition, % at 7.5 µM | cancer stem cell-like cells viability, luminescence; in the data active = inhibition above about 75%; inconclusive = no clear call, values can overlap the other calls; tested in HMLE shEcad cells
Beta cell apopt: beta cell apoptosis inhibition; protection from apoptosis, % (concentration not given with the values); AID 435005; INS-1E cytokine-induced death, ATP luminescence, 48 h; percent of positive-control rescue, neutral wells zero; hit rate 0.8% among 300,000;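 active = Every replicate reaches about 75%, or at least half do and their mean reaches it too, limit read from the data; inconclusive = At least half of replicates reach the limit but their mean does not; inactive = Under half of replicates reach the limit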;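 also: higher means more ATP so stronger rescue from cytokine killing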
Mdm2 MdmX conf: confirmation of human Mdm2/MdmX interaction inhibitors; hit rate 55% among 10,000; inhibition, % at 8 µM; shares compounds with Mdm2 MdmX PPI; AID 489028; Mdm2-MdmX binding, luminescent assay; in the data active = inhibition above about 40%
Full FLuc ctr: full-length luciferase inhibition in Mdm2/MdmX counter-screen; shares compounds with Mdm2 MdmX PPI; SaOS-2 full-length luciferase counterscreen, luminescence; inhibition, % at 8 µM; hit rate 77% among 6,200;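 active = mean inhibition at 8 µM reaching about 37%, which flags the compound as non-specific, limit read from the data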;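 also: p53-null SaOS-2 cells with luciferase driven by a doxycycline-inducible promoter; compound on cells about two nights before reading with doxycycline added after day one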
Hits are given with their value; 0 = inactive; ? = inconclusive; - = no result given.

SMILES | Mdm2 MdmX PPI | Calb FLC | SKKanGAS inh | MPTP block | CSC inhib | Beta cell apopt | Mdm2 MdmX conf | others
CC1Cc2ccccc2N1c1ncnc2nc[nH]c12 (stereo unspecified) | 53.1 | 0 | 0 | 0 | 0 | 0 | 49.0 | Full FLuc ctr=75.5
COc1ccc(CC(=O)OCC(=O)Nc2cccc(C(C)=O)c2)cc1OC | 0 | - | - | 0 | - | - | -
COc1ccc2c(c1[N+](=O)[O-])CCC/C2=N/OC(=O)c1cccc2ccccc12 | 52 | 0 | 0 | 0 | 0 | 0 | 0
CCCOc1ccc(C(=O)CCC(=O)OCC(=O)N2CC(=O)Nc3ccccc32)cc1 | 0 | 0 | 0 | 0 | 0 | 0 | -
COc1ccc(/C=C/C(=O)Nc2sc(Cc3ccccc3)c(C)c2C(N)=O)cc1 | 64 | 0 | 0 | 0 | 0 | 0 | 0 | Full FLuc ctr=114
CC1=C(C(=O)OCc2ccc3c(c2)OCO3)C(c2cccc([N+](=O)[O-])c2)NC(=O)N1 (stereo unspecified) | 0 | 0 | 0 | 0 | 0 | 0 | 70.0 | Full FLuc ctr=45.3
O=C(Nc1ccsc1C(=O)O)c1cccc(Oc2ccccc2)c1 | 0 | 0 | 0 | 0 | 0 | 0 | -
Cc1cccc(OCC(=O)Nc2cc(S(=O)(=O)N3CCOCC3)ccc2N2CCCC2)c1C | 0 | 0 | 0 | 0 | 0 | 0 | -
Cc1c(NC(=S)N/N=C\c2ccccc2O)c(=O)n(-c2ccccc2)n1C | 0 | 0 | 0 | 0 | 0 | 0 | -
COc1ccc(CNC(=O)c2nc(S(=O)(=O)Cc3ccccc3)ncc2Cl)cc1 | 77 | 0 | 0 | 0 | 0 | 0 | 94 | Full FLuc ctr=0
O=C(c1cccs1)N(Cc1nc2sc3c(c2c(=O)[nH]1)CCCC3)C1CCCC1 | 87 | 0 | 0 | 0 | 0 | 0 | 82 | Full FLuc ctr=38
O=C(CCN1C(=O)S/C(=C\C=C\c2ccccc2)C1=O)Nc1ccc(O)cc1 | 0 | 0 | 0 | 0 | 0 | 0 | -
O=C(O)COCC(=O)N1CCCN(c2ccc(C(F)(F)F)cn2)CC1 | - | 0 | 0 | 0 | 0 | 0 | -
O=C(Cc1n[nH]c(=O)c2ccccc12)OCC(=O)c1ccc2c(c1)OCCO2 | 55 | 0 | 0 | 0 | 0 | 0 | 68 | Full FLuc ctr=94
CCCN(C(=O)Cn1ncc2c(=O)oc3ccccc3c21)c1cccc(C)c1 | 0 | 0 | 0 | 0 | 0 | 0 | -
O=S(=O)(c1ccc(Br)cc1)c1cnc2ccccc2n1 | 50.0 | 0 | 0 | 0 | 0 | 0 | 0
CCN1CCN(c2cc(C)c3cc(NC(=O)c4ccncc4)ccc3n2)CC1 | 0 | 0 | 0 | 0 | 0 | - | -
Cn1c(SCC(=O)C(C)(C)C)nnc1-c1ccc(F)cc1 | 0 | 0 | 0 | 0 | 0 | 0 | -
Cc1ccc(/C=C(\C#N)C(=O)NCCN2CCOCC2)cc1 | 0 | 0 | 0 | 0 | 0 | 0 | -
O=C1[C@H]2[C@@H](c3ccc(F)cc3)N3C(=O)N(c4ccc(Br)cc4)C(=O)[C@@]3(Cc3ccccc3)[C@H]2C(=O)N1C1CCCCC1 | 84 | 0 | 0 | 0 | 0 | 0 | 94 | Full FLuc ctr=0
C=C(C)Cn1c(C)cc(C)c(S(=O)(=O)c2cccc(C)c2)c1=O | 0 | 0 | 0 | 0 | 0 | 0 | -
CCN1CCN(CCCNC(=O)c2ccc3c(c2)NC(=O)/C(=C\c2cccc(C)c2)S3)CC1 | 97.5 | 0 | 0 | 0 | 121.1 | 0 | 61.2 | Full FLuc ctr=63.2
Cc1cc(=O)[nH]c(N=N/C(=N/Nc2ccc(O)cc2)c2ccccc2)n1 | 0 | 0 | 0 | 0 | 0 | 0 | -
CC(=O)c1cccc(N(C(=O)CNC(=O)c2cccs2)C(C(=O)NCC2CCCO2)c2ccccc2)c1 (stereo unspecified) | 0 | 0 | 0 | 0 | 0 | 0 | -
COc1ccc2c(Cn3cnc4cc([N+](=O)[O-])ccc4c3=O)cc(=O)oc2c1 | 60 | 0 | 0 | 0 | 0 | 0 | 73 | Full FLuc ctr=0
SMILES | Mdm2 MdmX PPI | Calb FLC | SKKanGAS inh | MPTP block | CSC inhib | Beta cell apopt | Mdm2 MdmX conf | others
O=C(COc1ccc([N+](=O)[O-])cc1)Nc1ccncc1 | 0 | 0 | 0 | 0 | 0 | 0 | -
CCOC(=O)c1ccc(NC(=O)CCSCCc2ccccn2)cc1 | 0 | 0 | 0 | 0 | 0 | 0 | -
O=C(CNC(=O)C1COc2ccccc2O1)N/N=C/c1ccc(O)cc1O (stereo unspecified) | 50.5 | 0 | 0 | 0 | 78.2 | 0 | 0 | Full FLuc ctr=70.5
CCCn1c(=N)n(CC(O)COc2ccc(C)cc2)c2ccccc21 (stereo unspecified) | 0 | 0 | 0 | 0 | 0 | 0 | -
CCC1Nc2ncnc(N3CCN(c4ccccc4)CC3)c2N(Cc2ccc(Br)cc2)C1=O (stereo unspecified) | 53 | 0 | 0 | 0 | 0 | 0 | 0
CC(=O)SCC(Cc1ccccc1)C(=O)NCC(=O)OCc1ccccc1 (stereo unspecified) | 0 | 0 | 0 | - | 0 | - | -
